Screen size: about 5,500 compounds; about 2,000 (36%) were called active. About 18% were inconclusive and are not listed. Rule as the data show it: active = normalized growth mostly below about 0.91 (no sharp cut-off); inconclusive = no clear call, values can overlap the other calls; inactive = mostly above about 0.92. Some of the results follow.
Test: chemical genetic growth profiling, strain panel (AID 1159580);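 also: tested at 20 µM; growth read once vehicle control cultures reached saturation at 30 °C; 1 = growth at the plate median or of vehicle wells; lower values mean less growth of the strain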
Details: S. cerevisiae deletion strains, growth OD

Measured: normalized growth

CCN1CCN(c2cc3c(cc2F)c(=O)c(C(=O)O)cn3C2CC2)CC1
inactive: locus YAL021C, strain ccr4, hits give low values 1.04 | locus YAL026C, strain drs2, hits give low values 1.01 | locus YAL030W, strain snc1, hits give low values 1.01 | locus YBL061C, strain skt5, hits give low values 1.01 | locus YBR009C, strain hhf1, hits give low values 1 | locus YBR023C, strain chs3, hits give low values 1.01 | locus YBR171W, strain sec66, hits give low values 1.02 | locus YBR231C, strain swc5, hits give low values 1.02 | locus YBR279W, strain paf1, hits give low values 1.01 | locus YCL011C, strain gbp2, hits give low values 1.01 | locus YCL016C, strain dcc1, hits give low values 0.997 | locus YCL061C, strain MRC1, hits give low values 1.01 | locus YCL069W, strain vba3, hits give low values 1.01 | locus YCR088W, strain abp1, hits give low values 1.01 | locus YDL005C, strain med2, hits give low values 1.02 | locus YDL040C, strain nat1, hits give low values 1.01 | locus YDR001C, strain nth1, hits give low values 1.01 | locus YDR069C, strain doa4, hits give low values 1 | locus YDR137W, strain rgp1, hits give low values 0.969 | locus YDR159W, strain sac3, hits give low values 1.01 | locus YDR195W, strain ref2 1.04 | locus YDR297W, strain sur2, hits give low values 1.01 | locus YDR334W, strain swr1, hits give low values 1.02 | locus YDR335W, strain msn5, hits give low values 1.03 | locus YDR392W, strain spt3, hits give low values 1 | locus YEL003W, strain gim4, hits give low values 1.01 | locus YEL037C, strain rad23, hits give low values 1.01 | locus YEL061C, strain CIN8 (second series), hits give low values 1.02 | locus YER015W, strain faa2, hits give low values 1.01 | locus YER016W, strain bim1, hits give low values 0.995 | locus YER111C, strain swi4, hits give low values 1.02 | locus YER155C, strain BEM2 (second series), hits give low values 1.01 | locus YFR010W, strain ubp6, hits give low values 1.01 | locus YGL167C, strain pmr1, hits give low values 1.02 | locus YGL173C, strain kem1, hits give low values 1 | locus YGL227W, strain vid30, hits give low values 1.01 | locus YGL240W, strain doc1, hits give low values 0.997 | locus YGL253W, strain hxk2, hits give low values 1.01 | locus YHR013C, strain ard1, hits give low values 1.04 | locus YHR027C, strain rpn1, hits give low values 1.02 | locus YHR030C, strain SLT2, hits give low values 0.992 | locus YHR079C, strain IRE1, hits give low values 0.986 | locus YHR142W, strain chs7, hits give low values 1.02 | locus YJL092W, strain hpr5, hits give low values 1.01 | locus YJL095W, strain BCK1 (second series), hits give low values 1.02 | locus YJL095W, strain BCK1, hits give low values 0.995 | locus YJL115W, strain asf1, hits give low values 0.989 | locus YJL129C, strain trk1, hits give low values 1.03 | locus YJL154C, strain vps35, hits give low values 1.02 | locus YJL164C, strain tpk1, hits give low values 1.01 | locus YJL166W, strain qcr8, hits give low values 1 | locus YJL187C, strain SWE1, hits give low values 1.01 | locus YJR066W, strain TOR1, hits give low values 0.962 | locus YKL160W, strain elf1, hits give low values 1 | locus YKR026C, strain gcn3, hits give low values 1.01 | locus YKR091W, strain srl3, hits give low values 1 | locus YLL001W, strain dnm1, hits give low values 1.02 | locus YLL026W, hits give low values 1 | locus YLL041C, strain sdh2, hits give low values 1.01 | locus YLR027C, strain aat2, hits give low values 1.01 | locus YLR113W, strain HOG1, hits give low values 1.03 | locus YLR221C, strain rsa3, hits give low values 1.01 | locus YLR258W, strain gsy2, hits give low values 1.01 | locus YLR262C, strain YPT6 (second series), hits give low values 0.962 | locus YLR342W, strain FKS1, hits give low values 1.02 | locus YLR357W, strain rsc2, hits give low values 0.994 | locus YLR370C, strain arc18, hits give low values 1.02 | locus YLR384C, strain iki3, hits give low values 1 | locus YML120C, strain ndi1, hits give low values 1.01 | locus YMR058W, strain fet3, hits give low values 1.01 | locus YMR125W, strain sto1, hits give low values 1.02 | locus YMR129W, hits give low values 1.01 | locus YMR205C, strain PFK2, hits give low values 1 | locus YMR231W, strain pep5, hits give low values 1.02 | locus YNL071W, strain lat1, hits give low values 1.02 | locus YNL183C, strain NPR1, hits give low values 0.935 | locus YNL209W, strain ssb2, hits give low values 1.03 | locus YNL248C, strain rpa49, hits give low values 1.01 | locus YNL322C, strain KRE1 (second series), hits give low values 1 | locus YNR049C, strain mso1, hits give low values 1.01 | locus YOR001W, strain rrp6, hits give low values 1.01 | locus YOR070C, strain gyp1, hits give low values 1.02 | locus YOR080W, strain dia2, hits give low values 0.992 | locus YOR083W, strain WHI5, hits give low values 1.01 | locus YOR106W, strain vam3, hits give low values 0.994 | locus YOR231W, strain MKK1, hits give low values 0.981 | locus YOR265W, strain rbl2, hits give low values 1.01 | locus YOR270C, strain vph1, hits give low values 1.03 | locus YOR290C, strain snf2, hits give low values 0.957 | locus YPL051W, strain arl3, hits give low values 1.01 | locus YPL078C, strain atp4, hits give low values 1.02 | locus YPL106C, strain sse1, hits give low values 0.998 | locus YPL240C, strain hsp82, hits give low values 1.01 | locus YPL256C, strain CLN2, hits give low values 0.986
active: locus YLR320W, strain mms22, hits give low values 0.854

— PubChem BioAssay AID1159580 (chemical genetic matrix, 2015)
